Data published in PubChem BioAssay AID1851 (National Center for Advancing Translational Sciences (NCATS), 2009).
Out of some 16,000 compounds screened, about 5,700 (36%) were called active. Not shown: some 24% with an inconclusive outcome. Calls follow the shape of the dose curve; as a rule, active = well fitted curve in the direction sought with a large enough effect; inconclusive = small, poorly fitted or top-dose-only effect, or effect the other way; inactive = no such curve, though single readings can be large or run the other way. The list shows a part of the results.

The molecules below were run against Cytochrome P450 1A2 (Homo sapiens) (UniProt P05177) (assay: Cytochrome panel assay with activity outcomes). Conditions: recombinant CYP, pro-luciferin dealkylation, luminescence, p450-cyp1a2; series mostly up to 57.1 µM; activity, negative = inhibition: at the top concentration.
Cytochrome P450 1A2 (Homo sapiens), sequence (P05177 whole entry, looked up): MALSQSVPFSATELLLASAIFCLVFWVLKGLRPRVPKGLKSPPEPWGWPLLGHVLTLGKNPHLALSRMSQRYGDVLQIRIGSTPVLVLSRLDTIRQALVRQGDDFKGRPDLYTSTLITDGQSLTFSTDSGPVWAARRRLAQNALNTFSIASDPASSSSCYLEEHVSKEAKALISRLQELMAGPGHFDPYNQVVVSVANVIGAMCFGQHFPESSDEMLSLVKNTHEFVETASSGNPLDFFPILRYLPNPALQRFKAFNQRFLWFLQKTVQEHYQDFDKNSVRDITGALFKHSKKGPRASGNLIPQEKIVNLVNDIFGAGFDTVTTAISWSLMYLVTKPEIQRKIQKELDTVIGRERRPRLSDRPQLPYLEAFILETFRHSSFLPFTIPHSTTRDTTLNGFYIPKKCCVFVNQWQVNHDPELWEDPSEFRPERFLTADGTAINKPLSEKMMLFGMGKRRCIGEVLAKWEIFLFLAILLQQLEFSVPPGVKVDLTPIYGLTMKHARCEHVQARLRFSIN
% is scaled to controls: 0 for no effect and ±100 for the full control effect.

activity, negative = inhibition, inactive:
COc1c(O[C@H]2O[C@@H](CO)[C@@H](O)[C@@H](O)[C@@H]2O)cc2c(c1OC)-c1ccc(SC)c(=O)cc1[C@H](NC(C)=O)CC2 -16.7% [at 25.6 µM]
C=CCN=C1CC(C)(C)CC(=O)/C1=C(\O)c1ccccc1 3.8%
Cc1cccc(OCCn2c(S(=O)(=O)O)nc3ccccc32)c1 -12.6%
COc1ccc(NC(=O)N2CC3(CCN(S(=O)(=O)c4ccccc4)CC3)C2)cc1 -22.4%
NC(N)=N[C@H](CCC(=O)O)C(=O)O -0.3%
Cc1ccc(NC(=O)CSc2nnc(-c3ccncc3)o2)cc1 -19.3%
O=C(NCCNc1ccc([N+](=O)[O-])cc1)c1ccccc1Br -27.5%
COC(=O)c1ccccc1OCC(=O)N1CCN(c2ccc(OC)cc2)CC1 -17.2%
C/C(CCN1CCCCc2nc(C)c(C)cc21)=N\O[C@@H](C)CN1CCCCc2nc(C)c(C)cc21 -20.9% [at 11.4 µM]
CCCC[C@]1(C2CCCC2)Cc2cc(OCC(=O)O)c(Cl)c(Cl)c2C1=O -9.78%
COC(=O)N1CCC2(CCN(Cc3cc(C(F)(F)F)cc(C(F)(F)F)c3)CC2)CC1 -19.2%
O=C(CC1C(=O)NCCN1C(=S)Nc1ccccc1)Nc1ccc2c(c1)OCCO2 (stereo not drawn) -16%

AC50, inactive:
O=C(Nc1c2c(nn1-c1ccc(F)cc1)CS(=O)(=O)C2)C12CC3CC(CC(C3)C1)C2
CNC(=O)c1nnn(Cc2ccccc2)c1NC(=O)C(F)(F)F

AC50, active:
c1ccc(-c2noc(-c3ccc4ccccc4c3)n2)cc1 3.16 µM
COCCn1c(=O)c(C)nc2cnc(N3CCN(C)CC3)nc21 15.8 µM
Cc1nc2nc(-c3ccc(Cl)cc3)nn2c(C)c1Cl 0.562 µM
O=C(CSCc1c(Cl)cccc1Cl)NCc1cccnc1 5.01 µM
CCOC(=O)C1=C(O)C(=O)N(Cc2ccccc2)C1 1 µM
O=C(CNC(=O)c1ccco1)OCc1c(F)cccc1Cl 25.1 µM
CCCN(C/C=C\I)[C@@H]1CCc2cccc(O)c2C1 2.51 µM
Clc1ccccc1-c1nc(Nc2ccncc2)c2ccccc2n1 0.501 µM
S=c1nc(-c2ccccc2)oc2c1CCCC2 0.562 µM
Cn1c(/C=N/NC(=O)c2ccccc2Br)nc2ccccc21 2.51 µM
O=[N+]([O-])c1cccc2c(Br)[nH]nc12 0.126 µM
O=[N+]([O-])c1cccc(-c2nc(-c3ccncc3)no2)c1 0.631 µM
O=C(c1cc(C(F)(F)F)cc(C(F)(F)F)c1)N1CCC[C@@]2(CCN(Cc3ccncc3)C2)C1 12.6 µM
Cc1nc(Cl)c(C#N)cc1-c1ccccc1 1 µM
